Reference: PubChem BioAssay AID1159580 (chemical genetic matrix, 2015)
Hit rate of the full screen: of about 5,500 compounds, about 2,000 (36%) were called active. Roughly 18% stayed inconclusive and do not appear here. No stated cut-off is given here; in the data, active means normalized growth mostly below about 0.91 (no sharp cut-off); inconclusive means no clear call, values can overlap the other calls; inactive means mostly above about 0.92. The list shows a part of the results.

Assay: chemical genetic growth profiling, strain panel (AID 1159580);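 further: tested at 20 µM; growth read once vehicle control cultures reached saturation at 30 °C; 1 = growth at the plate median or of vehicle wells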
Details: S. cerevisiae deletion strains, growth OD

Measured: normalized growth

CN(C)C1C(=O)C(C(N)=O)=C(O)C2(O)C(=O)C3=C(O)c4c(O)ccc(Cl)c4C(O)C3CC12 (centres undefined)
inactive: locus YAL040C, strain CLN3, stronger effect = lower value 1 | locus YCL061C, strain MRC1 (second series), stronger effect = lower value 1 | locus YDR150W, strain NUM1, stronger effect = lower value 0.997 | locus YDR363W, strain ESC2, stronger effect = lower value 1 | locus YER002W, strain NOP16, stronger effect = lower value 1 | locus YGR078C, strain PAC10, stronger effect = lower value 0.989 | locus YJR075W, strain HOC1, stronger effect = lower value 0.999 | locus YMR307W, strain GAS1, stronger effect = lower value 0.978 | locus YNL175C, strain NOP13, stronger effect = lower value 1.02 | locus YNL197C, strain WHI3, stronger effect = lower value 0.979 | locus YNL224C, strain SQS1, stronger effect = lower value 0.996 | locus YNL322C, strain KRE1, stronger effect = lower value 0.995 | locus YOR083W, strain WHI5 (second series), stronger effect = lower value 0.995 | locus YPL241C, strain CIN2, stronger effect = lower value 1.01
